# According to PubChem BioAssay (NCATS):
# Inconclusive results are not listed. The source made the active and inactive calls. Calls come from the whole dose curve; as a rule, active = well fitted cell-killing curve with a large enough effect; inconclusive = small, poorly fitted or top-dose-only effect, or effect the other way; inactive = no such curve, though single readings can be large or run the other way.
# Test: Quantitative High-Throughput drug screen in 47 multiple myeloma cell lines against the NCATS MIPE library collection: MM1S_ATCC cell viability assay (AID 1918980); note: nearly all actives have a fitted effect of over 45% in size
# Settings: MM1S myeloma viability, CellTiter-Glo ATP luminescence, 48 h; series mostly up to 45.8 µM
# How it was run: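 Myeloma cells (500/well) treated with MIPE 4.0 compounds for 48 h at 37 °C, 5% CO2. Viability read as ATP via CellTiter-Glo luminescence after 5 min at RT; DMSO-only wells = 100%, media-only = 0% viability.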
# Potency is the fitted concentration of half-maximal effect.
row,SMILES,Potency
1,OC[C@H]1O[C@@H](OCCc2ccc(O)cc2)[C@H](O)[C@@H](O)[C@H]1O,20.9 µM (active)
2,CC(C)C[C@@H](N)[C@H](O)C(=O)N[C@H](C(=O)N[C@H](C(=O)N[C@@H](CC(=O)O)C(=O)O)C(C)C)C(C)C,23.5 µM (active)
3,N[C@@H](CC(=O)N1CCn2c(nnc2C(F)(F)F)C1)Cc1cc(F)c(F)cc1F,26.4 µM (active)
4,CN(C)CCCNC(=O)c1ccc(-c2cc(O)c3ncccc3c2)cc1,20.9 µM (active)
5,COc1c(C)c2c(c(O)c1CC=C(C)CCC(=O)O)C(=O)OC2,3.72 µM (active)
6,CC=C(C(=CC)c1ccc(O)cc1)c1ccc(O)cc1,11.8 µM (active)
7,COc1ccc(CCN(C)CCCOc2ccc(S(=O)(=O)c3[nH]c4ccccc4c3C(C)C)cc2)cc1OC,20.9 µM (active)
8,CCCCC[C@H](O)C=C[C@H]1[C@H](O)CC(=O)[C@H]1CC=CCCCC(=O)O,20.9 µM (active)
9,C[C@H](c1ccc(F)cc1CCCC(=O)O)N(c1cc(F)ccc1F)S(=O)(=O)c1ccc(Cl)cc1,10.5 µM (active)
10,Cc1cc2c(cc1C1(c3ccc(C(=O)O)cn3)CC1)C(C)(C)CCC2(C)C,inactive
11,O=C(CCCN1CCN(c2ccc(F)cc2)CC1)NC1c2ccccc2CSc2ccccc21 (centres undefined),10.5 µM (active)
12,O=C1NC(=O)C(=Cc2ccc(-c3ccc(F)cc3O)o2)S1,16.6 µM (active)
13,OCCn1cc(-c2ccc3c(c2)CCC3=NO)c(-c2ccncc2)n1,26.4 µM (active)
14,C[C@]12C=CC(=O)C=C1CC[C@@H]1[C@@H]2[C@@H](O)C[C@@]2(C)[C@@H]1CC[C@]2(O)C(=O)CO,5.26 µM (active)
